Laboratory results reported in PMC5540273 (PLoS ONE, 2017).

How the values were obtained:
Conditions in all cases: concentration: 1 μM, replicates: in singlicate; n = 1
TNNI3K = tested on: TNNI3K
TRKA = tested on: T1, TRKA
T1 construct: gene NTRK1

TRKB = tested on: TRKB
TRKC = tested on: T2, TRKC
T2 construct: gene NTRK3

TRPM6 = tested on: TRPM6
TSSK1B = tested on: TSSK1B
TSSK3 = tested on: TSSK3
TTK = tested on: TTK
TXK = tested on: TXK
[1] = tested on: TYK2(JH1domain-catalytic)
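Further: KINOMEscan kinase panel screen.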

| SMILES | %Inh (TNNI3K) [%] | %Inh (TRKA) [%] | %Inh (TRKB) [%] | %Inh (TRKC) [%] | %Inh (TRPM6) [%] | %Inh (TSSK1B) [%] | %Inh (TSSK3) [%] | %Inh (TTK) [%] | %Inh (TXK) [%] | %Inh [1] [%] |
| --- | --- | --- | --- | --- | --- | --- | --- | --- | --- | --- |
| Cl.Cl.NCC(NCc1ccc(-c2ccnc3[nH]ccc23)s1)c1ccccc1 (stereo not shown) [GSK1321565] | 0 | 98.5 | 72 | 70 | 0 | 38 | 16 | 0 | 25 | 80 |
| CSc1cccc2c(-c3ccncn3)c(-c3ccc(F)cc3)nn12 [GW514786] | 6 | 16 | 0 | 0 | 17 | 0 | 22 | 8 | 0 | 0 |
| Cl.c1ccc(-c2ccc3c(Nc4ccc5[nH]ncc5c4)ccnc3c2)nc1 [GW440137] | 0 | 0 | 16 | 17 | 25 | 12 | 7 | 3 | 74 | 14 |
| Cn1cc(-c2ccc3c(c2)CCN3C(=O)Cc2cccc(F)c2)c2c(N)ncnc21 [GSK2603358] | 0 | 34 | 55 | 50 | 0 | 5 | 11 | 67 | 25 | 22 |
| FC(F)(F)c1ccc(/C=C/c2cncnc2Nc2ccc3[nH]c(Cc4ccccc4)nc3c2)cc1 [GW709199] | 0 | 0 | 8 | 0 | 0 | 0 | 0 | 0 | 0 | 41 |
| COC(=O)Nc1nc2ccc(Oc3ccc(NC(=O)Nc4cc(C(F)(F)F)ccc4F)cc3)cc2n1C.Cl [GW692089] | 72 | 100 | 84 | 96.5 | 0 | 0 | 0 | 17 | 0 | 26 |
| CCS(=O)(=O)c1ccc(OC)c(Nc2nccc(-c3c(-c4cccc(NC(=O)c5c(F)cccc5F)c4)nn4ncccc34)n2)c1 [GSK326180] | 15 | 0 | 5 | 0 | 55 | 23 | 12 | 0 | 15 | 0 |
| Nc1ncnc2c1nc(-c1ccccc1)n2-c1ccccc1 [SKF-97293] | 0 | 37 | 48 | 36 | 50 | 2 | 22 | 0 | 15 | 68 |
| Cc1ccc(C(=O)N2CC[C@@H](O)C2)cc1-n1c(C)cc(OCc2ccc(F)cc2F)c(Br)c1=O | 0 | 0 | 0 | 0 | 0 | 0 | 0 | 3 | 0 | 0 |
| c1ccc(-c2cnc3nccnn23)cc1 [AH20685] | 0 | 0 | 17 | 0 | 29 | 0 | 9 | 0 | 0 | 0 |
| CCCCc1nn2ncccc2c1-c1ccnc(Nc2ccc(N3CCN(C)CC3)cc2)n1 [GW684941] | 41 | 88 | 78 | 66 | 61 | 9 | 7 | 50 | 74 | 44 |
| COc1cc(Nc2nccc(N3CCC(NC(=O)Nc4cccc(C(C)=O)c4)C3)n2)cc(OC)c1OC (stereo not shown) [GSK1379753] | 9 | 62 | 63 | 92.3 | 41 | 6 | 9 | 21 | 0 | 45 |
| C[C@@H](Oc1cc(-n2cnc3cc(-c4ccnc(NCCS(C)(=O)=O)c4)ccc32)sc1C(N)=O)c1ccccc1Cl [GSK907232] | 31 | 91 | 39 | 30 | 0 | 11 | 9 | 0 | 28 | 12 |
| CN1CCN(Cc2cccc(-c3ccc4c(Nc5ccc(Oc6ccccc6)cc5)ccnc4c3)c2)CC1 [GW578342] | 6 | 43 | 0 | 19 | 39 | 0 | 6 | 0 | 5 | 8 |
| O=C(Nc1cccc(Oc2ccc3nc(NC(=O)C4CC4)cn3n2)c1)c1ccccc1C(F)(F)F | 4 | 0 | 0 | 0 | 0 | 7 | 0 | 26 | 17 | 5 |
| CC(C)c1nc(-c2cccc(NS(=O)(=O)c3c(F)cccc3F)c2F)c(-c2ccnc(Nc3ccc(N4CCOCC4)nc3)n2)s1 [GSK2008607] | 92.7 | 87 | 0 | 51 | 57 | 0 | 34 | 82 | 95.2 | 94.9 |

| SMILES | %Inh (TNNI3K) [%] | %Inh (TRKA) [%] | %Inh (TRKB) [%] | %Inh (TRKC) [%] | %Inh (TRPM6) [%] | %Inh (TSSK1B) [%] | %Inh (TSSK3) [%] | %Inh (TTK) [%] | %Inh (TXK) [%] | %Inh [1] [%] |
| --- | --- | --- | --- | --- | --- | --- | --- | --- | --- | --- |
| Oc1cc(Nc2ccnc3cc(I)ccc23)ccc1F [GW552771] | 2 | 0 | 23 | 26 | 26 | 6 | 13 | 0 | 94.5 | 32 |
| O=C(Nc1n[nH]c2cc(-c3ccoc3)ccc12)C1CC1 [SB-738481] | 0 | 30 | 25 | 49 | 0 | 0 | 0 | 0 | 20 | 51 |
| COc1cccc(C2=C(Nc3ccc(Cl)c(C(=O)O)c3)C(=O)NC2=O)c1 [SB-390769] | 13 | 0 | 48 | 34 | 0 | 30 | 16 | 0 | 3 | 100 |
| O=C(O)C(F)(F)F.O=C(O)C(F)(F)F.O=c1[nH]ccc2nc(N[C@@H]3CCCNC3)nc(Nc3ccc(S(=O)(=O)N4CCOCC4)cc3)c12 [GSK2177277] | 15 | 100 | 92.5 | 98 | 19 | 95.1 | 99.7 | 96.8 | 35 | 99.7 |
| O=C(Nc1cccc(-c2nn3ccccc3c2-c2ccnc(Nc3cccc(C(F)(F)F)c3)n2)c1)c1c(F)cccc1F [GSK292658] | 0 | 0 | 0 | 0 | 11 | 2 | 5 | 20 | 48 | 20 |
| Cc1ccc(F)c(C(=O)Nc2cccc(-c3nn4ccccc4c3-c3ccnc(Nc4cccc(F)c4)n3)c2)c1F [GSK361061] | 37 | 33 | 0 | 0 | 36 | 10 | 19 | 39 | 52 | 0 |
| CCn1c(-c2nonc2N)nc2c(C#CC(C)(C)O)nc(OC[C@H](N)c3ccccc3)cc21 [GSK943949] | 0 | 18 | 0 | 18 | 0 | 49 | 82 | 15 | 8 | 19 |
| COc1ccc(Nc2nccc(N3CCC(NC(=O)Nc4cccc(OC)c4)C3)n2)cc1 (stereo not shown) [GSK1379742] | 0 | 54 | 40 | 76 | 0 | 0 | 18 | 0 | 0 | 24 |
| Cc1cccc(Nc2nc(N[C@H]3CCNC3)ncc2C(N)=O)c1.Cl [GSK2197149] | 0 | 93.3 | 0 | 18 | 34 | 13 | 29 | 29 | 15 | 46 |
| COc1cccc(NC(=O)NC2CCN(c3ccnc(Nc4cc(OC)c(OC)c(OC)c4)n3)C2)c1 (stereo not shown) [GSK1379763] | 0 | 54 | 63 | 89 | 3 | 3 | 20 | 5 | 1 | 20 |
| COc1cccc(C(=O)Nc2cccc(Oc3ccc4nc(NC(=O)C5CC5)cn4n3)c2)c1 | 87 | 0 | 0 | 0 | 17 | 6 | 0 | 13 | 37 | 0 |
| CN(c1ccc(NC(=O)Nc2cc(C(F)(F)F)ccc2F)cc1)c1ccnc(Nc2ccc(S(N)(=O)=O)cc2)n1 [GW809893] | 93.3 | 100 | 97.6 | 98.7 | 31 | 5 | 9 | 22 | 26 | 44 |
| Cc1occc1-c1ncc(OC[C@@H](N)Cc2c[nH]c3ccccc23)cc1-c1ccc2[nH]nc(C)c2c1.O=C(O)C(F)(F)F [GSK682037] | 5 | 33 | 13 | 0 | 0 | 16 | 13 | 22 | 47 | 7 |
| O=c1[nH]cc(-c2ccc(N3CCOCC3)cc2)c2sc(-c3cn[nH]c3)cc12 [GSK2276055] | 0 | 0 | 0 | 0 | 0 | 18 | 13 | 22 | 76 | 23 |
| COc1cc(Nc2nccc(-c3c(-c4cccc(NC(=O)c5c(F)cccc5F)c4)nn4ncccc34)n2)cc(OC)c1OC [GSK327238] | 55 | 48 | 0 | 0 | 54 | 11 | 19 | 10 | 93.6 | 88 |
